{"source": "PubChem BioAssay (NCATS)", "key": {"[1]": {"target": "Cytochrome P450 3A4 (Homo sapiens) (UniProt P08684)", "sequence (P08684 whole entry, looked up)": "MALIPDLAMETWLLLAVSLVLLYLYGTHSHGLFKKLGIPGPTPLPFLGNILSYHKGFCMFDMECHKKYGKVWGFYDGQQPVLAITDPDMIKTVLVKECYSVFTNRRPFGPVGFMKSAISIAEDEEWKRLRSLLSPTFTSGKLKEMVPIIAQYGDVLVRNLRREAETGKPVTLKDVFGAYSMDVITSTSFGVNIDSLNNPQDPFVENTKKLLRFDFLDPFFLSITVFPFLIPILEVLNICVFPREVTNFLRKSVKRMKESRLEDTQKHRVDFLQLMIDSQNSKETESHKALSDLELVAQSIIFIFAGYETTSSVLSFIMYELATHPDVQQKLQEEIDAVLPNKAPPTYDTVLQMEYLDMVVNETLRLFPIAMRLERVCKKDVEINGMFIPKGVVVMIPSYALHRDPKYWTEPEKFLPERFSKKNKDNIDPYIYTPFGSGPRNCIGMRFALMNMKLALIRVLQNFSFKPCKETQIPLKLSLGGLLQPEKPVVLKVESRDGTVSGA", "assay": "qHTS Assay for Inhibitors and Substrates of Cytochrome P450 3A4 (AID 884); also: potency is read from the fitted curve at half-maximal effect; nearly all actives have a fitted effect of over 50% in size", "how_it_was_run": "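20 nM human CYP3A4 with 25 uM Luciferin-PPXE (at KM) in 200 mM KPO4, preincubated 10 min with compound; NADPH regeneration started a 60 min RT reaction. Luciferin detected by luminescence, normalized to 57 uM ketoconazole as full inhibition.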"}, "[2]": {"target": "Cytochrome P450 3A4 (Homo sapiens) (UniProt P08684)", "assay": "qHTS Assay for Activators of Cytochrome P450 3A4 (AID 885); also: nearly all actives have a fitted effect of over 65% in size", "how_it_was_run": "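Steps: enzyme/substrate mix dispensed; compound added, 10 min RT; NADPH regeneration solution added, 60 min RT; luciferin detection buffer stops reaction; 20 min later luminescence measured.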"}, "[3]": {"target": "Peroxisome proliferator-activated receptor delta (Homo sapiens) (UniProt Q03181)", "sequence (Q03181 whole entry, looked up)": "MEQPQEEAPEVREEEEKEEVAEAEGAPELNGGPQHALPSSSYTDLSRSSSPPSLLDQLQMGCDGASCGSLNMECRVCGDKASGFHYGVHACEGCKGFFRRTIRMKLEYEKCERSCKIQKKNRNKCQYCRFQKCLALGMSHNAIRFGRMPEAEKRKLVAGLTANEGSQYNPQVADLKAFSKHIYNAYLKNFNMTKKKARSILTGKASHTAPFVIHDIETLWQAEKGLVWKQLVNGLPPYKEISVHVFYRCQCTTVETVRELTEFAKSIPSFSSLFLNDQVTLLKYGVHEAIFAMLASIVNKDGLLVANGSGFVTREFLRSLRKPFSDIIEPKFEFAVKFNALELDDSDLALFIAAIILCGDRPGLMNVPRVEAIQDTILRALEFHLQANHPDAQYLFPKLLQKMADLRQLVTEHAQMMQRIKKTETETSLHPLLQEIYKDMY", "assay": "qHTS assay for small molecule agonists of peroxisome proliferator-activated receptor delta signaling (AID 588534; calls by dose curve)", "how_it_was_run": "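Cell-based beta-lactamase reporter assay run in agonist mode: cells seeded and incubated 5 hrs at 37 C, compounds added and incubated 18 hrs at 37 C. CCF4 dye fluorescence read after 2 hrs at RT; EC50 and efficacy from Hill fits.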"}, "[4]": {"target": "Vitamin D3 receptor (Homo sapiens) (UniProt P11473)", "sequence (P11473 whole entry, looked up)": "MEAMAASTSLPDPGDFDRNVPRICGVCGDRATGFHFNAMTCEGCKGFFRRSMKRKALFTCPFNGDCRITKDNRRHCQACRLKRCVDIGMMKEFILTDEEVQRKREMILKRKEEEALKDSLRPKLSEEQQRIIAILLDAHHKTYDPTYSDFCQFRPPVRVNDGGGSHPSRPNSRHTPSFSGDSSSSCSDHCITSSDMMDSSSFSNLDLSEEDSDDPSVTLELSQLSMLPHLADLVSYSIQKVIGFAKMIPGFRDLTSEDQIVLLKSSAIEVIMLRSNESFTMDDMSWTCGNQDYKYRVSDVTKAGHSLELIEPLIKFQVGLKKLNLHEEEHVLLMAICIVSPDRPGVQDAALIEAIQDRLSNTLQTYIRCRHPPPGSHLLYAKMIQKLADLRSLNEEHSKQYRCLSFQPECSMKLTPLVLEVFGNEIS", "assay": "qHTS assay for small molecule antagonists of vitamin D receptor signaling (AID 588541; calls by dose curve;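 also: receptor activated by calcitriol during compound treatment; series mostly up to about 77 µM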)", "how_it_was_run": "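VDR-UAS-bla HEK293T cells (2000/well, 2% charcoal-stripped FBS) were treated with titrated compounds plus 1-alpha,25-dihydroxyvitamin D3 (50 nM or 3 nM final) for 16 h at 37 C. CCF4 beta-lactamase fluorescence was read; Hill fits gave IC50.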"}, "[5]": {"target": "Vitamin D3 receptor (Homo sapiens) (UniProt P11473)", "assay": "qHTS assay for small molecule agonists of vitamin D receptor signaling (AID 588543; calls by dose curve)", "how_it_was_run": "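VDR-UAS-bla HEK293T cells, 2000/well, 2% charcoal-stripped FBS; compound titration 16 h at 37 C; CCF4 beta-lactamase ratio read. Normalized to 50 nM 1-alpha,25-dihydroxyvitamin D3 (100%) and DMSO; Hill fit gives EC50, efficacy.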"}, "[6]": {"assay": "qHTS assay for small molecule agonists of the antioxidant response element (ARE) signaling pathway (AID 651741; active = well fitted activation curve with a large enough effect in the signal ratio; the % refers to the signal ratio; also: potency is read from the fitted curve at half-maximal effect)", "how_it_was_run": "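ARE-bla HepG2 cells (beta-lactamase reporter under ARE control) were plated at 2,000 cells/well, preincubated 5 h at 37 C/5% CO2, then treated with DMSO-dissolved compounds for 16 h at 37 C; LiveBLAzer B/G FRET substrate added, fluorescence read after 2 h at room temperature.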"}, "[7]": {"assay": "qHTS assay for small molecule activators of the p53 signaling pathway (AID 651743; active = well fitted activation curve with a large enough effect in the signal ratio, not every such curve was filed as active; the % refers to the signal ratio; also: series mostly up to about 92 µM)", "conditions": "HCT-116 p53RE-bla, beta-lactamase FRET ratio, 16 h; activation: active compounds read high", "how_it_was_run": "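p53RE-bla HCT-116 cells with a stably integrated beta-lactamase reporter under p53 response elements were plated, rested 5 hours at 37 C/5% CO2, then exposed to compounds in DMSO for 16 hours at 37 C. LiveBLAzer B/G FRET substrate was read after 2 hours at room temperature.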"}, "[8]": {"assay": "qHTS assay for environmental chemicals that activate the Aryl hydrocarbon Receptor (AhR) signaling pathway (AID 651777); also: nearly all actives have a fitted effect of over 15% in size", "conditions": "1A2-DRE human hepatoma cells, luciferase, 24 h; activation: active compounds read high", "how_it_was_run": "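Induction of CYP1A2 transcription through AhR is detected by luciferase in 1A2-DRE hepatoma cells. Compounds or DMSO act for 24 hr at 37 C before a 30 min One-Glo step at room temperature.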"}, "[9]": {"assay": "qHTS assay for small molecule agonists of the antioxidant response element (ARE) signaling pathway measured by Nrf2-dependant transcriptional activity (AID 720636; active = well fitted curve in the direction sought with a large enough effect in the repeat runs; an effect the other way counts as inactive or inconclusive)", "how_it_was_run": "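We exposed ARE-luc HepG2 cells, seeded in assay medium with 1% dialyzed FBS and allowed 6 hr to adhere, to test compounds overnight (16 hr, 37 C) before measuring luciferase with ONE-Glo.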"}, "[10]": {"assay": "qHTS assay for small molecule agonists of the antioxidant response element (ARE) signaling pathway measured by Nrf2-dependant transcriptional activity - cell viability counter screen (AID 720653; active = well fitted curve in the direction sought with a large enough effect in the repeat runs; an effect the other way counts as inactive or inconclusive)", "conditions": "ARE-bla HepG2 viability, CellTiter-Glo ATP luminescence, 16 h; max response: active compounds read low", "how_it_was_run": "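ARE-bla HepG2 cells (2,000/well) rested 5 hrs at 37C/5% CO2, then exposed to compounds in DMSO for 16 hrs. Viability was read in the same wells as intracellular ATP by luminescence, 30 min at room temperature after reagent addition.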"}, "[11]": {"assay": "qHTS assay for cell viability of the p53RE-bla HCT-116 cell line (AID 743292); also: potency is read from the fitted curve at half-maximal effect; nearly all actives have a fitted effect of over 55% in size", "how_it_was_run": "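In this qHTS counter-screen, metabolically competent p53RE-bla HCT-116 cells were counted via their ATP content. Compounds were applied for 16 h at 37 C and luciferase-coupled luminescence was measured.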"}, "[12]": {"target": "Nuclear receptor subfamily 1 group I member 2 (Rattus norvegicus) (UniProt Q9R1A7)", "sequence (Q9R1A7 whole entry, looked up)": "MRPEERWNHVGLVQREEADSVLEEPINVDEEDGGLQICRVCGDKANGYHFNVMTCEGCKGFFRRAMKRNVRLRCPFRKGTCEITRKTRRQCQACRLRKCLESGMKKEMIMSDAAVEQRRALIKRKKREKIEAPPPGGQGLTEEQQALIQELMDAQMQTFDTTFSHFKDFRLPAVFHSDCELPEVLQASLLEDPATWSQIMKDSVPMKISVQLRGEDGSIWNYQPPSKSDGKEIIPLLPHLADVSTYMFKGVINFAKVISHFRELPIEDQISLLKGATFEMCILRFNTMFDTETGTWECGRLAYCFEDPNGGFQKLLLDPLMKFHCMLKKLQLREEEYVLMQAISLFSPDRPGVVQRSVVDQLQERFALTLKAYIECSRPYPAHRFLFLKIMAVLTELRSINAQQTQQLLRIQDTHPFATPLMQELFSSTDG", "assay": "qHTS assay for small molecule activators of the rat pregnane X receptor (rPXR) signaling pathway (AID 651751; call rule not given here)", "conditions": "rPXR reporter cells, luciferase (One-Glo), 24 h"}, "[13]": {"target": "Luciferin 4-monooxygenase (Photinus pyralis) (UniProt P08659)", "sequence (P08659 whole entry, looked up)": "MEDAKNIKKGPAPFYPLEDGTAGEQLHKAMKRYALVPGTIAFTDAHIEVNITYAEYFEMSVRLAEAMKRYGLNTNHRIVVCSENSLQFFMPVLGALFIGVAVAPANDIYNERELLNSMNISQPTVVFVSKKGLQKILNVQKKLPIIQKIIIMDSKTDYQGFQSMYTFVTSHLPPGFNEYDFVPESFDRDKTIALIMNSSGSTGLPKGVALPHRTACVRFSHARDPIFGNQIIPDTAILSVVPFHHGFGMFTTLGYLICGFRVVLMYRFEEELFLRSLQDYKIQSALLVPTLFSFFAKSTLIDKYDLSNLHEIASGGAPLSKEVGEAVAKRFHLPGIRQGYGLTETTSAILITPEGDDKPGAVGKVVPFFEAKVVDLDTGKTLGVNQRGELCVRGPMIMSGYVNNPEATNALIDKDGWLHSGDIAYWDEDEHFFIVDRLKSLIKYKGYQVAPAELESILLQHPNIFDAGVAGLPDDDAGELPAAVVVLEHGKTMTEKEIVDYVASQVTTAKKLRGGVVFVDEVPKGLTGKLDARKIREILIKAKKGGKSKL", "assay": "Biochemical firefly luciferase enzyme assay for NPC (AID 624030); also: series mostly up to about 59 µM; nearly all actives have a fitted effect of over 70% in size", "how_it_was_run": "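Counter-screen for direct inhibition of the luciferase enzyme by approved-drug library compounds, run at 10 nM enzyme in 50 mM Tris acetate (final). Luminescence was read within 5 min of enzyme-buffer addition and normalized to PTC124 versus DMSO (0%).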"}, "[14]": {"assay": "qHTS for Inhibitors of the vitamin D receptor (VDR): Hit Validation using a Texas Red Assay (AID 602201); also: potency is read from the fitted curve at half-maximal effect", "how_it_was_run": "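Fluorescence polarization (Ex 595/Em 615 nm) of Texas Red (7 nM) with 1.5 uM VDR-LBD and LG19078 (final concentrations). Compounds were incubated for 2 hours at room temperature.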"}, "[15]": {"assay": "Cell Viability - LYMP2-003 (AID 965); also: potency is read from the fitted curve at half-maximal effect; nearly all actives have a fitted effect of over 50% in size", "how_it_was_run": "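Human lymphoblastoid LYMP2-003 cells, 2500/well, exposed to compounds for 24 h at 37 C in complete medium. Viability read as intracellular ATP by CellTiter-Glo luminescence; AC50 from Hill-equation fits of qHTS concentration-response data.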"}, "[16]": {"assay": "Cell Viability - LYMP2-005 (AID 967); also: potency is read from the fitted curve at half-maximal effect", "how_it_was_run": "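Human lymphoblastoid LYMP2-005 cells, 2,500 per well in complete medium, rested 5 h at 37C then compound-treated 24 h at 37C. Intracellular ATP read by CellTiter-Glo luminescence after 30 min at room temperature; AC50 from Hill-equation fits of concentration-response data.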"}}, "note": "A number with no mark means an inactive call. Results filed as inconclusive are left out. A call without a number means that no potency is given here. The source made the active and inactive calls. Unless noted, calls follow the shape of the dose curve; as a rule, active = well fitted curve in the direction sought with a large enough effect; inconclusive = small, poorly fitted or top-dose-only effect, or another doubt; inactive = no such curve, though single readings can be large; an effect the other way counts as inactive or inconclusive.", "data": [{"smiles": "C=CCn1c(=O)n(CC=C)c(=O)n(CC=C)c1=O", "values": [{"measurement": "Potency", "setting": "[1]", "value": "10 µM (active)"}, {"measurement": "Potency", "setting": "[2]", "value": "inactive"}, {"measurement": "outcome", "setting": "[3]", "value": "inactive"}]}, {"smiles": "ClC1=C(Cl)[C@]2(Cl)[C@H]3[C@H]([C@@H]4C=C[C@H]3C4)[C@]1(Cl)C2(Cl)Cl", "values": [{"measurement": "Potency", "setting": "[4]", "value": "inactive"}, {"measurement": "outcome", "setting": "[5]", "value": "inactive"}, {"measurement": "Potency", "setting": "[6]", "value": "61.1 µM (active)"}, {"measurement": "activation", "setting": "[7]", "value": -0.297, "unit": "%"}, {"measurement": "activation", "setting": "[8]", "value": 0.0639, "unit": "%"}, {"measurement": "Potency", "setting": "[9]", "value": "inactive"}, {"measurement": "max response", "setting": "[10]", "value": -24.6, "unit": "%"}, {"measurement": "Potency", "setting": "[11]", "value": "44.7 µM (active)"}, {"measurement": "max response", "setting": "[12]", "value": 7.41, "unit": "%"}]}, {"smiles": "O=C1c2c(O)ccc([N+](=O)[O-])c2C(=O)c2c([N+](=O)[O-])ccc(O)c21", "values": [{"measurement": "Potency", "setting": "[1]", "value": "7.94 µM (active)"}, {"measurement": "Potency", "setting": "[2]", "value": "inactive"}, {"measurement": "outcome", "setting": "[3]", "value": "inactive"}]}, {"smiles": "CC[C@H](OC(C)=O)C(C[C@H](C)NC)(c1ccccc1)c1ccccc1", "values": [{"measurement": "Potency", "setting": "[13]", "value": "inactive"}]}, {"smiles": "COC(=O)COc1ccc(/C=C2\\C(=O)NC(=S)N(c3ccc(C)cc3)C2=O)cc1OC", "values": [{"measurement": "Potency", "setting": "[14]", "value": "inactive"}]}, {"smiles": "CCOC(=O)c1c(NS(=O)(=O)c2ccccc2)n(CCCOC)c2nc3ccccc3nc12", "values": [{"measurement": "Potency", "setting": "[14]", "value": "3.55 µM (active)"}]}, {"smiles": "O=c1oc2ccccc2c(O)c1[C@H]1c2ccc(O)cc2Oc2c1c(=O)oc1ccccc21", "values": [{"measurement": "Potency", "setting": "[14]", "value": "inactive"}]}, {"smiles": "Nc1ccc(-c2ccc(N)c(O)c2)cc1O", "values": [{"measurement": "Potency", "setting": "[2]", "value": "inactive"}, {"measurement": "Potency", "setting": "[15]", "value": "50.1 µM (active)"}, {"measurement": "Potency", "setting": "[16]", "value": "50.1 µM (active)"}, {"measurement": "outcome", "setting": "[3]", "value": "inactive"}]}]}
